Laboratory results: PubChem BioAssay (NCATS)
Results filed as inconclusive are left out. The source made the active and inactive calls. Calls come from the whole dose curve; as a rule, active = well fitted curve in the direction sought with a large enough effect; inconclusive = small, poorly fitted or top-dose-only effect, or another doubt; inactive = no such curve, though single readings can be large; an effect the other way counts as inactive or inconclusive. Where a SMILES comes first, the peptide text is derived from it. The star is where a group is joined. PhAc = O=C(Cc1ccccc1)*

What was measured:
HACAT = test: qHTS assay to identify novel small-molecules to repurpose for Merkel cell carcinoma treatment (AID 1296009); conditions: MCC and control cell lines, CellTiter-Glo viability, 72 h; at 44.8 µM (top of the series) unless noted; note: nearly all actives have a fitted effect of over 60% in size
Procedure, shortened: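 qHTS format: cells treated with library compounds in DMSO across 8 (NPC) or 11 (MIPE) concentrations. Readout after 72 hr at 37 degree celsius was CellTiter-Glo luminescence.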

C33A = test: Primary qHTS to identify gynecologic anti-cancer compounds using libraries of approved drugs and bioactive compounds (AID 1345084); conditions: Gynecologic cancer cell panel viability, ATPlite luminescence, 48 h; series mostly up to 57.5 µM; note: % is set by controls: 0 for no effect and ±100 for the full control effect; nearly all actives have a fitted effect of over 55% in size
Procedure, shortened: (§1)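 Five-concentration response, 48 h; readout is ATP-driven luciferase luminescence.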

CAOV3 = test: as above; conditions: Gynecologic cancer cell panel viability, ATPlite luminescence, 48 h; series mostly up to 57.5 µM
Procedure, shortened: as §1

CASKI = test: as above; conditions: Gynecologic cancer cell panel viability, ATPlite luminescence, 48 h; series mostly up to 57.5 µM
Procedure, shortened: as §1

Es-2 = test: as above; conditions: Gynecologic cancer cell panel viability, ATPlite luminescence, 48 h; series mostly up to 57.5 µM
Procedure, shortened: as §1

HeLa = test: as above; conditions: Gynecologic cancer cell panel viability, ATPlite luminescence, 48 h; series mostly up to 57.5 µM
Procedure, shortened: as §1

Hek293T = test: as above; conditions: Gynecologic cancer cell panel viability, ATPlite luminescence, 48 h, control line for the selectivity index; series mostly up to 57.5 µM
Procedure, shortened: as §1

JEG-3 = test: as above; conditions: Gynecologic cancer cell panel viability, ATPlite luminescence, 48 h; series mostly up to 57.5 µM
Procedure, shortened: as §1

CC(C)C1C(OC(=O)/C=C/c2ccccc2)CC2(C)OC2CCC2(C)OC2C1O (stereo unspecified)
inactive: outcome (HACAT) | Potency (C33A) | Potency (CAOV3) | outcome (CASKI) | Potency (Es-2) | Potency (HeLa) | Potency (Hek293T) | Potency (JEG-3)

CCOC(=O)CNC(=O)[C@@H]1CCCN1C(=O)Cc1ccccc1 (PhAc-Pro-Gly-OEt)
inactive: outcome (HACAT) | Potency (C33A) | Potency (CAOV3) | outcome (CASKI) | Potency (Es-2) | Potency (HeLa) | Potency (Hek293T) | Potency (JEG-3)

C[C@@H]1O[C@@H](O[C@H]2[C@H](O[C@H]3[C@H](O[C@H]4CC[C@@]5(C)C(CC[C@]6(C)C5CC=C5[C@@H]7CC(C)(C)CC(=O)[C@]7(C)CC[C@]56C)[C@@]4(C)CO)O[C@H](C(=O)O)[C@@H](O)[C@@H]3O)O[C@H](CO)[C@H](O)[C@@H]2O)[C@H](O)[C@H](O)[C@H]1O (stereo partly specified)
inactive: outcome (HACAT) inactive [at 9.27 µM] | activity change, negative = cytotoxicity (C33A) 0.189% [at 11.6 µM] | activity change, negative = cytotoxicity (CAOV3) 7.98% [at 11.6 µM] | activity change, negative = cytotoxicity (CASKI) 5.16% [at 11.6 µM] | activity change, negative = cytotoxicity (Es-2) -0.773% [at 11.6 µM] | activity change, negative = cytotoxicity (HeLa) 5.13% [at 11.6 µM] | activity change, negative = cytotoxicity (Hek293T) -1.22% [at 11.6 µM] | activity change, negative = cytotoxicity (JEG-3) 4.8% [at 11.6 µM]

C=C(CCO)C(=O)OCC1OCC(OC(=O)C(=C)CCO[C@@H]2O[C@H](CO)[C@@H](O)[C@H](O)[C@H]2O)C(O)C1O (stereo partly specified)
inactive: outcome (HACAT) inactive [at 17.4 µM] | Potency (C33A) | Potency (CAOV3) | outcome (CASKI) | Potency (Es-2) | Potency (HeLa) | Potency (Hek293T) | Potency (JEG-3)

COCC1OC(n2cnc3c(=O)[nH]cnc32)C(O)C1O (stereo unspecified)
inactive: outcome (HACAT) | Potency (C33A) | Potency (CAOV3) | outcome (CASKI) | Potency (Es-2) | Potency (HeLa) | Potency (Hek293T) | Potency (JEG-3)

CC1(C)CC2C3=CCC4[C@@]5(C)CC[C@H](OC6OCC(O)C(OC7OC(CO)C(O)C(O)C7O)C6O)C(C)(C)C5CC[C@@]4(C)[C@]3(C)C[C@H](O)[C@@]2(CO)[C@H](OC(=O)c2ccccc2)C1 (stereo partly specified)
inactive: outcome (HACAT) inactive [at 9.27 µM] | activity change, negative = cytotoxicity (C33A) -0.821% [at 11.6 µM] | activity change, negative = cytotoxicity (CAOV3) -7.46% [at 11.6 µM] | activity change, negative = cytotoxicity (CASKI) -3.21% [at 11.6 µM] | activity change, negative = cytotoxicity (Es-2) -3.08% [at 11.6 µM] | activity change, negative = cytotoxicity (HeLa) 2.29% [at 11.6 µM] | activity change, negative = cytotoxicity (Hek293T) 17.5% [at 11.6 µM] | activity change, negative = cytotoxicity (JEG-3) 8.97% [at 11.6 µM]

C=C1CC[C@@H]2[C@@](C)(CO[C@@H]3O[C@H](CO)[C@@H](O)[C@H](O)[C@H]3O)[C@H](O)CC[C@@]2(C)[C@@H]1CC/C(C)=C/CO[C@@H]1O[C@H](CO)[C@@H](O)[C@H](O)[C@H]1O
inactive: outcome (HACAT) inactive [at 17.4 µM] | Potency (C33A) | Potency (CAOV3) | outcome (CASKI) | Potency (Es-2) | Potency (HeLa) | Potency (Hek293T) | Potency (JEG-3)

C[C@@H](CC[C@@H]1[C@@]2(C)CCCC(C)(C)C2CC[C@@]1(C)O)CC(=O)O (stereo partly specified)
inactive: outcome (HACAT) | Potency (C33A) | Potency (CAOV3) | outcome (CASKI) | Potency (Es-2) | Potency (HeLa) | Potency (Hek293T) | Potency (JEG-3)

Cc1cn(C[C@H](N)C(=O)O)c(=O)n(Cc2ccsc2C(=O)O)c1=O
inactive: outcome (HACAT) | Potency (C33A) | Potency (CAOV3) | outcome (CASKI) | Potency (Es-2) | Potency (HeLa) | Potency (Hek293T) | Potency (JEG-3)

O=C(Cn1c2ccccc2c2nc3n(c(=O)c21)CCS3)N1CCCC1
inactive: outcome (HACAT) | Potency (C33A) | Potency (CAOV3) | outcome (CASKI) | Potency (Es-2) | Potency (HeLa) | Potency (Hek293T) | Potency (JEG-3)

C=C1CCC2[C@](C)(CO)CCC[C@@]2(C)[C@@H]1CCC1=CCOC1=O (stereo partly specified)
inactive: outcome (HACAT) | Potency (C33A) | Potency (CAOV3) | outcome (CASKI) | Potency (Es-2) | Potency (HeLa) | Potency (Hek293T) | Potency (JEG-3)

O=C1OC(c2ccc(O)cc2)C(O)=C1Cc1ccccc1 (stereo unspecified)
inactive: outcome (HACAT) | Potency (C33A) | Potency (CAOV3) | outcome (CASKI) | Potency (Es-2) | Potency (HeLa) | Potency (Hek293T) | Potency (JEG-3)

N=C(N)c1ccc2nc(-c3cc(CC(=O)NC(CC(=O)O)C(=O)O)cc(-c4cc(S(N)(=O)=O)ccc4O)c3O)[nH]c2c1 (stereo unspecified)
inactive: outcome (HACAT) | Potency (C33A) | Potency (CAOV3) | outcome (CASKI) | Potency (Es-2) | Potency (HeLa) | Potency (Hek293T) | Potency (JEG-3)

COc1cc(C)c(C(=O)O[C@@H]2[C@H](O)[C@@H](CO)O[C@H]2n2ccc(=O)[nH]c2=O)c(OC)c1
inactive: outcome (HACAT) inactive [at 17.4 µM] | Potency (C33A) | Potency (CAOV3) | outcome (CASKI) | Potency (Es-2) | Potency (HeLa) | Potency (Hek293T) | Potency (JEG-3)

C[C@H]1CC(=O)C2=C(C1)C(O)C(O)[C@@]1(O)[C@H]2C(=O)c2cccc(O)c2[C@@H]1O (stereo partly specified)
inactive: outcome (HACAT) | Potency (C33A) | Potency (CAOV3) | outcome (CASKI) | Potency (Es-2) | Potency (HeLa) | Potency (Hek293T) | Potency (JEG-3)

c1cc(-c2cc(C3CCNCC3)[nH]n2)ccn1
inactive: outcome (HACAT) inactive [at 17.4 µM] | Potency (C33A) | Potency (CAOV3) | outcome (CASKI) | Potency (Es-2) | Potency (HeLa) | Potency (Hek293T) | Potency (JEG-3)

C/C=C1/[C@H](O[C@@H]2O[C@H](CO)[C@@H](O)[C@H](O)[C@H]2O)OC=C(C(=O)OC)[C@H]1CC(=O)OCCc1ccc(OC(=O)C[C@@H]2C(C(=O)OC)=CO[C@@H](O[C@@H]3O[C@H](CO)[C@@H](O)[C@H](O)[C@H]3O)/C2=C/C)cc1
inactive: outcome (HACAT) inactive [at 9.27 µM] | activity change, negative = cytotoxicity (C33A) 3.14% [at 11.6 µM] | activity change, negative = cytotoxicity (CAOV3) 14% [at 11.6 µM] | activity change, negative = cytotoxicity (CASKI) 4.82% [at 11.6 µM] | activity change, negative = cytotoxicity (Es-2) 6.86% [at 11.6 µM] | activity change, negative = cytotoxicity (HeLa) 18.2% [at 11.6 µM] | activity change, negative = cytotoxicity (Hek293T) 5.22% [at 11.6 µM] | activity change, negative = cytotoxicity (JEG-3) 15.1% [at 11.6 µM]
